The text below walks through data of PubChem BioAssay (NCI).

Test systems include NCI-H23 lung; NCI-H226 lung; NCI-H322M lung; HOP-62 NSCLC; NCI-H460 lung; HOP-92 NSCLC; NCI-H522 lung; A549/ATCC NSCLC; 786-0 renal; COLO 205 colon; DU-145 prostate; K-562 leukemia; MALME-3M melanoma; MDA-MB-231 breast; RXF 393 renal; SF-268 CNS; SF-295 CNS; SF-539 CNS; UACC-257 melanoma; M14 melanoma.
Holding throughout (assay): NCI-60 one-dose screen, 48 h (100 = growth as untreated, 0 = no growth, -100 = all killed)
What all share (details): 10 µM

The panel holds about 83,000 compounds, 20% with a hit somewhere; the sample as a whole holds those more often.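 Single-concentration screen, 48 h exposure, 96-well plates. Endpoint: percent growth. Below 10 = active.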 A number with no mark means an inactive call. Active and inactive are the calls of the source.

For the compound `C#C[C@]1(O)CC[C@H]2[C@@H]3CC[C@H]4CC(F)(F)CC[C@]4(C)[C@H]3CC[C@@]21C`, the growth was 95.5% in the experiment on NCI-H23 lung; 90.4% with NCI-H226 lung; 89% in the experiment on NCI-H322M lung; 67.5% in the experiment on HOP-62 NSCLC; 83.9% with NCI-H460 lung; 93.8% in the experiment with HOP-92 NSCLC. Moreover, the growth was 105% with NCI-H522 lung; 77.2% with A549/ATCC NSCLC; 101% in the experiment with 786-0 renal; 90.9% with COLO 205 colon; 61.2% in the experiment on DU-145 prostate; 76.2% in the experiment with K-562 leukemia. Also, the growth with MALME-3M melanoma is 88%; in the experiment with MDA-MB-231 breast, 101%; in the experiment with RXF 393 renal it was 86.4%; in the experiment with SF-268 CNS, 92.9%; with SF-295 CNS, 69.1%; with SF-539 CNS, 54.6%. The growth is 78.3% with UACC-257 melanoma and 80.4% in the experiment on M14 melanoma.
Consider `O=C(Nc1cccc(-c2nc3ccccc3[nH]2)c1)c1cccc(NC(=O)c2ccco2)c1`, for which the growth in the experiment on NCI-H23 lung is 98%; in the experiment with NCI-H226 lung, 90.1%; with NCI-H322M lung, 94.1%; with HOP-62 NSCLC, 73.2%; with NCI-H460 lung, 91.6%; in the experiment on HOP-92 NSCLC it was 38.8%. For the same compound, the growth with NCI-H522 lung is 98.5%; in the experiment with A549/ATCC NSCLC, 82.7%; in the experiment with 786-0 renal it was 67%; with COLO 205 colon, 31.4%; in the experiment with DU-145 prostate, 103%; with K-562 leukemia, 2.96% (active). In addition, the growth in the experiment on MALME-3M melanoma was 73.9%; with MDA-MB-231 breast it was 34.6%; with RXF 393 renal it was 67.6%; in the experiment with SF-268 CNS, 75.7%; with SF-295 CNS it was 80.3%; in the experiment on SF-539 CNS it was 64.9%. Further, the growth is -20.2% (active) with UACC-257 melanoma and 3.76% (active) in the experiment on M14 melanoma.
With `CC1(C)CNC(=O)N1`, the growth in the experiment on NCI-H23 lung was 104%; with NCI-H226 lung, 92.8%; in the experiment on NCI-H322M lung, 109%; in the experiment on HOP-62 NSCLC it was 92.6%; with NCI-H460 lung, 106%; with HOP-92 NSCLC it was 87%. Further, the growth with NCI-H522 lung is 83.9%; in the experiment with A549/ATCC NSCLC it was 93.3%; in the experiment with 786-0 renal it was 94.3%; with COLO 205 colon, 101%; in the experiment with DU-145 prostate, 110%; in the experiment on K-562 leukemia, 98.1%. The growth in the experiment on MALME-3M melanoma is 95.2%; in the experiment on MDA-MB-231 breast it was 100%; with RXF 393 renal, 108%; in the experiment on SF-268 CNS, 103%; in the experiment on SF-295 CNS it was 98.7%; in the experiment with SF-539 CNS, 98.9%. Also, the growth is 99.8% with UACC-257 melanoma and 94.1% with M14 melanoma.
Turning to `Nc1nc2c(nnn2C2CC(O)C(CO)O2)c(=O)[nH]1` (stereo not given), the growth with NCI-H23 lung was 45%; with NCI-H226 lung, 50%; in the experiment with NCI-H322M lung, 52%; in the experiment with HOP-62 NSCLC it was 69%; in the experiment on NCI-H460 lung, 54.3%; with HOP-92 NSCLC it was 43.7%. Also, the growth in the experiment on NCI-H522 lung is 24.4%; in the experiment with A549/ATCC NSCLC, 76.2%; in the experiment on 786-0 renal it was 50.7%; with COLO 205 colon, 11.9%; with DU-145 prostate it was 21.8%; with K-562 leukemia it was 40.5%. Further, the growth in the experiment on MALME-3M melanoma was 79.5%; with MDA-MB-231 breast it was 58.5%; with RXF 393 renal, 50.6%; in the experiment on SF-268 CNS, 50.2%; in the experiment with SF-295 CNS, 56.4%; in the experiment with SF-539 CNS, 33.4%. Moreover, the values for the growth with UACC-257 melanoma and in the experiment with M14 melanoma were 77.7% and 40%, respectively.
For the compound `CCCC(C)c1ccc(OCCCCCCN2CCNCC2)cc1` (stereo not given), the growth was 61.6% with NCI-H23 lung; 89.3% with NCI-H226 lung; 58.3% in the experiment on NCI-H322M lung; 66.6% in the experiment on HOP-62 NSCLC; 6.72% (active) with NCI-H460 lung; 25.1% with HOP-92 NSCLC. For the same compound, the growth with NCI-H522 lung was 3.3% (active); in the experiment with A549/ATCC NSCLC, 39.7%; in the experiment on 786-0 renal, -21.1% (active); in the experiment with COLO 205 colon it was -68.3% (active); with DU-145 prostate, 38.4%; with K-562 leukemia it was -34.1% (active). Besides, the growth in the experiment on MALME-3M melanoma is 37%; in the experiment with MDA-MB-231 breast, -0.569% (active); in the experiment on RXF 393 renal, -13.3% (active); in the experiment with SF-268 CNS, 70.4%; in the experiment with SF-295 CNS, -6.71% (active); in the experiment with SF-539 CNS, 56.1%. In addition, the figures for the growth with UACC-257 melanoma and in the experiment on M14 melanoma were 79% and 57.5%, respectively.
Take `O=C1CC(c2cccc(-c3cccnc3)c2)=Nc2ccc(Br)cc2N1`: the growth in the experiment on NCI-H23 lung was 44.4%; in the experiment on NCI-H226 lung it was 27.8%; in the experiment with NCI-H322M lung, 67.2%; in the experiment with HOP-62 NSCLC it was 19.7%; with NCI-H460 lung, 24.3%; in the experiment on HOP-92 NSCLC, 23.5%. Moreover, the growth is 22.5% in the experiment with NCI-H522 lung; 38.1% in the experiment with A549/ATCC NSCLC; 1.54% (active) in the experiment on 786-0 renal; 61.1% in the experiment on COLO 205 colon; 65.8% in the experiment with DU-145 prostate; 54.2% with K-562 leukemia. Further, the growth was 40.9% in the experiment on MALME-3M melanoma; 43.6% in the experiment with MDA-MB-231 breast; 40.2% in the experiment on RXF 393 renal; 44.1% in the experiment on SF-268 CNS; 48.7% with SF-295 CNS; 55.7% in the experiment on SF-539 CNS. For the same compound, the growth in the experiment on UACC-257 melanoma was 38.5%; in the experiment on M14 melanoma, 37.8%.
